From publication PMC5540273 (PLoS ONE, 2017) come the findings set out here.

Settings in all cases: concentration: 1 μM, replicates: in singlicate; n = 1
Assay [1] relates to ACVR2A.
Assay [2] deals with ACVR2B.
For assay [3], the system named is ACVRL1.
The subject of assay [4] is T1, ADCK3.
T1 construct: gene CABC1

The subject of assay [5] is ADCK4.
The subject of assay [6] is AKT1.
The subject of assay [7] is AKT2.
Assay [8] has as its system AKT3.
Assay [9] relates to ALK.
For assay [10], the system named is T2, AMPK-alpha1.
T2 construct: gene PRKAA1

Assay [11] deals with T3, AMPK-alpha2.
T3 construct: gene PRKAA2

The subject of assay [12] is ANKK1.
For assay [13], the system named is T4, ARK5.
T4 construct: gene NUAK1

Assay [14] has as its system T5, ASK1.
T5 construct: gene MAP3K5

The subject of assay [15] is T6, ASK2.
T6 construct: gene MAP3K6

Assay [16] deals with AURKA.
The test system of assay [17] is AURKB.
The test system of assay [18] is AURKC.
The test system of assay [19] is AXL.
Assay [20] deals with T7, BIKE.
T7 construct: gene BMP2K
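Also: KINOMEscan kinase panel screen.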

As for `Fc1ccc(-c2ncn(CCCN3CCOCC3)c2-c2ccccn2)cc1` [SB-211742], the “%Inh” value in assay [1] is 0%; in assay [2], 19%; in assay [3] it was 0%; in assay [4], 3%; in assay [5], 6%; in assay [6] it was 15%. Also, the “%Inh” value turned out to be 4% in [7]; 0% in assay [8]; 19% in assay [9]; 10% in assay [10]; 0% in assay [11]; 0% in [12]. Further, the “%Inh” value in assay [13] turned out to be 0%; in assay [14], 10%; in assay [15] it was 0%; in assay [16], 0%; in assay [17], 0%; in assay [18] it was 0%. Moreover, the results for the “%Inh” value in assay [19] and in assay [20] were 6% and 23%, respectively.
Regarding `COc1cc2c(cc1OC[C@@H](O)CO)ncc1c3ccc(C#N)cc3[nH]c21`, the “%Inh” value stood at 0% in assay [1]; 1% in [2]; 0% in [3]; 0% in assay [4]; 0% in assay [5]; 0% in assay [6]. Besides, the “%Inh” value in assay [7] is 0%; in [8] it was 0%; in [9] it was 15%; in assay [10], 0%; in assay [11] it was 0%; in assay [12], 73%. In addition, the “%Inh” value came to 0% in [13]; 0% in assay [14]; 0% in assay [15]; 6% in assay [16]; 52% in [17]; 0% in assay [18]. The “%Inh” value in assay [19] was found to be 17%; in assay [20], 96.2%.
For the compound `COc1ccc(COc2cc(-n3cnc4ccccc43)sc2C(N)=O)cc1` [GSK1024304], the “%Inh” value in assay [1], in assay [2], in [3], in [4], in assay [5] and in assay [6] was 0% each time. For the same compound, the “%Inh” value in assay [7] came out at 0%; in assay [8], 54%; in assay [9], 23%; in [10] it was 26%; in [11], 0%; in assay [12], 8%. The “%Inh” value in assay [13] amounted to 14%; in assay [14], 0%; in [15], 0%; in assay [16] it was 2%; in [17], 0%; in assay [18], 12%. The “%Inh” value worked out at 0% in assay [19] and 25% in [20].
On to `COc1cc2ncn(-c3cc(OCc4sccc4Cl)c(C(N)=O)s3)c2cc1OC` [GSK448459], for which the “%Inh” value in assay [1] worked out at 0%; in [2] it was 0%; in [3], 0%; in assay [4] it was 0%; in [5], 39%; in assay [6], 0%. Also, the “%Inh” value is recorded as 1% in [7]; 0% in [8]; 21% in assay [9]; 0% in [10]; 0% in [11]; 0% in assay [12]. In addition, the “%Inh” value is listed as 15% in assay [13]; 0% in assay [14]; 0% in assay [15]; 0% in assay [16]; 12% in assay [17]; 41% in assay [18]. The “%Inh” value was determined as 10% in assay [19] and 90% in [20].
In the case of `Nc1nc(-c2ccc3c(N)n[nH]c3c2)cc(N2CCCC2)n1` [GSK2227430], the “%Inh” value in [1] was 0%; in assay [2] it was 0%; in [3], 0%; in assay [4], 0%; in assay [5], 2%; in assay [6], 0%. The “%Inh” value stood at 3% in [7]; 0% in [8]; 4% in assay [9]; 0% in assay [10]; 0% in [11]; 4% in [12]. The “%Inh” value in assay [13] came to 17%; in assay [14] it was 0%; in [15], 0%; in [16], 0%; in assay [17], 0%; in [18], 37%. In addition, the “%Inh” value in assay [19] is recorded as 0%; in assay [20], 33%.
With `O=C(Nc1n[nH]c2cc(-c3cccc(F)c3)ccc12)C1CC1` [SB-735464], the “%Inh” value in assay [1] was determined as 32%; in assay [2], 50%; in [3], 4%; in assay [4] it was 0%; in assay [5], 0%; in assay [6] it was 0%. Moreover, the “%Inh” value in assay [7] came to 0%; in [8], 19%; in assay [9] it was 0%; in assay [10] it was 10%; in [11], 69%; in assay [12] it was 0%. Also, the “%Inh” value was determined as 0% in assay [13]; 0% in assay [14]; 22% in [15]; 18% in assay [16]; 39% in assay [17]; 35% in assay [18]. Also, the entries for the “%Inh” value in assay [19] and in [20] were 27% and 21%, respectively.
As to `N#Cc1ccc(-c2cc(-c3c[nH]nc3-c3ccccn3)ccn2)cc1` [GW693028], the “%Inh” value was found to be 0% in [1]; 40% in assay [2]; 0% in [3]; 0% in assay [4]; 20% in [5]; 0% in assay [6]. The “%Inh” value in assay [7] stood at 0%; in assay [8] it was 0%; in assay [9], 25%; in [10], 0%; in assay [11] it was 49%; in assay [12], 0%. In addition, the “%Inh” value was 27% in [13]; 0% in assay [14]; 0% in assay [15]; 0% in assay [16]; 32% in assay [17]; 0% in [18]. Moreover, the “%Inh” value in assay [19] was 0%; in assay [20] it was 11%.
Take `O=c1cc(N2CCOCC2)nc2n(Cc3cccc4ccccc34)ccn12` [GSK2333389]: the “%Inh” value was determined as 9% in assay [1]; 0% in [2]; 0% in assay [3]; 6% in assay [4]; 0% in [5]; 0% in assay [6]. The “%Inh” value was determined as 20% in assay [7]; 0% in assay [8]; 2% in assay [9]; 0% in [10]; 0% in assay [11]; 0% in [12]. Besides, the “%Inh” value in assay [13] was found to be 33%; in assay [14] it was 0%; in assay [15], 15%; in assay [16], 0%; in assay [17] it was 0%; in assay [18] it was 14%. The entries for the “%Inh” value in [19] and in [20] were 0% and 16%, respectively.
Turning to `CC(=O)Nc1ccc(COc2ccc(Nc3ccnc4cc(-c5ccccn5)ccc34)cc2)cc1.Cl` [GW440148], the “%Inh” value in [1] came to 0%; in assay [2], 59%; in [3], 3%; in assay [4], 18%; in assay [5], 26%; in [6], 0%. Besides, the “%Inh” value amounted to 15% in assay [7]; 0% in assay [8]; 6% in [9]; 0% in [10]; 11% in assay [11]; 8% in [12]. The “%Inh” value in assay [13] is 18%; in assay [14], 10%; in [15], 0%; in [16], 14%; in assay [17] it was 67%; in [18], 46%. The “%Inh” value in assay [19] was found to be 1%; in assay [20] it was 8%.
As to `Cc1nnc(-c2ccc3ncc(-c4ccc(S(C)=O)cc4)n3c2)o1` (stereo not drawn), the “%Inh” value came out at 0% in [1]; 0% in assay [2]; 0% in assay [3]; 0% in [4]; 18% in assay [5]; 3% in [6]. The “%Inh” value in assay [7] was 15%; in assay [8] it was 2%; in assay [9], 40%; in assay [10], 1%; in assay [11], 0%; in [12] it was 0%. The “%Inh” value came to 0% in assay [13]; 0% in assay [14]; 9% in assay [15]; 18% in [16]; 21% in [17]; 0% in assay [18]. Further, the “%Inh” value in assay [19] was 11%; in [20], 0%.
`Nc1nccc(-c2c(-c3ccc(F)cc3)ncn2C2CCN(CC(F)(F)F)CC2)n1` [SB-236560]: the “%Inh” value turned out to be 0% in assay [1]; 0% in assay [2]; 0% in assay [3]; 0% in [4]; 47% in assay [5]; 0% in assay [6]. The “%Inh” value came to 0% in assay [7]; 0% in [8]; 29% in assay [9]; 0% in assay [10]; 0% in assay [11]; 0% in assay [12]. In addition, the “%Inh” value came to 0% in [13]; 0% in assay [14]; 0% in assay [15]; 2% in assay [16]; 0% in assay [17]; 0% in assay [18]. The figures for the “%Inh” value in [19] and in assay [20] were 46% and 0%, respectively.
For `O=C1Cc2cc(Nc3nc(NCc4cccc(S(=O)(=O)C(F)(F)F)c4)ncc3C(F)(F)F)ccc2N1`, the “%Inh” value in [1] was determined as 0%; in assay [2], 0%; in assay [3] it was 0%; in [4] it was 0%; in [5], 2%; in assay [6], 0%. Besides, the “%Inh” value is 1% in assay [7]; 0% in assay [8]; 0% in assay [9]; 2% in assay [10]; 0% in [11]; 0% in assay [12]. The “%Inh” value was 22% in assay [13]; 11% in assay [14]; 0% in assay [15]; 1% in [16]; 13% in assay [17]; 0% in assay [18]. For the same compound, the figures for the “%Inh” value in [19] and in [20] were 2% and 0%, respectively.
`NS(=O)(=O)c1cccc(-c2ccc3ncc(N4CCOCC4)nc3c2)c1` [GSK1535721]: the “%Inh” value is reported as 0% in assay [1]; 0% in [2]; 0% in [3]; 28% in assay [4]; 9% in [5]; 0% in assay [6]. The “%Inh” value is recorded as 4% in assay [7]; 0% in assay [8]; 6% in [9]; 1% in assay [10]; 12% in assay [11]; 15% in assay [12]. The “%Inh” value in [13] was determined as 0%; in [14], 0%; in assay [15] it was 0%; in assay [16], 19%; in [17], 0%; in [18] it was 0%. Further, the figures for the “%Inh” value in assay [19] and in assay [20] were 2% and 0%, respectively.
Consider `O=C1NC(=O)C(N2CCc3ccccc32)=C1c1cccc(Cl)c1` [SB-408010], for which the “%Inh” value in [1] was found to be 0%; in assay [2], 7%; in assay [3] it was 13%; in [4], 17%; in assay [5], 0%; in assay [6], 5%. Besides, the “%Inh” value in [7] was found to be 0%; in assay [8], 5%; in [9] it was 0%; in [10] it was 0%; in [11] it was 22%; in assay [12], 1%. Further, the “%Inh” value in assay [13] was found to be 10%; in assay [14], 0%; in [15] it was 0%; in assay [16], 25%; in assay [17], 7%; in [18] it was 37%. In addition, the “%Inh” value stood at 0% in assay [19] and 37% in [20].
For `CC(C)Oc1ccc2c(-c3ccnc(Nc4ccc(N5CCN(C)CC5)cc4)n3)cnn2n1` [GW696155], the “%Inh” value in assay [1] is 0%; in assay [2] it was 0%; in assay [3], 0%; in assay [4], 20%; in [5], 83%; in assay [6], 0%. Besides, the “%Inh” value in assay [7] turned out to be 0%; in assay [8] it was 0%; in [9], 42%; in assay [10], 41%; in assay [11] it was 52%; in assay [12], 20%. The “%Inh” value in assay [13] was 95.5%; in assay [14], 0%; in assay [15], 0%; in [16], 98.6%; in assay [17], 70%; in [18] it was 75%. The figures for the “%Inh” value in [19] and in assay [20] were 74% and 99.8%, respectively.
